From ChEMBL document CHEMBL3988442, “University of Dundee, Small-Polar-MMV Screening Library” (2021)
The campaign covered roughly 48,000 compounds. About 13,000 (27%) showed an effect of 50% or more. Some of the results follow.

The compounds below were run on Wolbachia pipientis (assay: Anti-Wolbachia Cell-Based Screen). Conditions: 5 µM.
Format: functional
Set-up: scale not given: in the data most compounds retested in dose-response had high values

Structure (SMILES)	Percent Effect [%]
O=C(Cc1cccs1)N1C[C@@H]2COC[C@]2(COc2cccnc2)C1	7.396
CC(C(N)=O)N(C)CCCc1cc(-c2ccccc2)no1 (configuration not stated)	-1.184
COc1ccc2c(=O)n(CC3CC3)ccc2c1OC	8.638
CN(CC(=O)Nc1nc2c(s1)CCC2)C(=O)c1cccs1	12.75
Cc1ccc(C2(CN3CCN(Cc4cncn4C)CC3)CC2)cc1.Cl	158.8
O=C(c1ccsc1)N1CCC2(CCN2Cc2ccc(F)cc2)C1 (configuration not stated)	-0.5147
Cn1c(C(F)(F)F)nn(CCNC(=O)CSCc2ccccc2)c1=O	0.8754
Cc1cccc(-c2noc([C@@H]3Cc4nc[nH]c4CN3)n2)c1	-0.5604
COc1ccnc(N2CCN(C(=O)Cc3csc(C)n3)CC2)n1	124.6
O=C(CN(Cc1cccs1)C1CCS(=O)(=O)C1)NCCc1cccs1 (configuration not stated)	4.084
CC(=O)N[C@@H]1CN(C(=O)CC2CC2)C[C@H]1O	207.4
COc1ccccc1CC(=O)NC(CC(=O)O)c1ccc(C)cc1 (configuration not stated)	-6.3
CC(C)S(=O)(=O)C(C)C(=O)NCc1ccccc1COc1ccccc1 (configuration not stated)	92.84
CN(Cc1cc2n(n1)CCN(C(=O)c1cccnc1)C2)Cc1nccs1	89.98
CC(C)c1nc(-c2cc(C(=O)O)c3ccccn23)cs1	13.08
Cc1nc(CN2CCCC(CCNS(C)(=O)=O)C2)c[nH]1 (configuration not stated)	-5.765
CCNC(=O)COc1ccccc1N1CCCC(C)C1 (configuration not stated)	-0.1998
CC(=O)c1ccc(C(=O)N2C[C@@H]3CC[C@H](C2)N(CC2CCC2)C3)s1	-8.325
O=S1(=O)CCCN1Cc1coc(-c2ccc(C(F)(F)F)cc2)n1	-8.069
CC(O)CN1CCN(C(=O)c2ccn(-c3cccc(Cl)c3)n2)CC1 (configuration not stated)	1.72
Cc1ccc(F)c(C(=O)N2CCN(S(C)(=O)=O)[C@@H](C)C2)c1	7.436
O=C1CCCc2occ(C(=O)N3CCCC4(CCNC4)C3)c21 (configuration not stated)	-0.7654
O=C(CCN1CCSCC1c1ccccc1)N1CCOCC1 (configuration not stated)	2.279

Structure (SMILES)	Percent Effect [%]
CC(C)C(C)N(C(=O)Cn1nc2n(c1=O)CCCCC2)C1CC1 (configuration not stated)	119.1
COc1cccc(N2CCN(Cc3ncc[nH]3)CC2=O)c1	-4.353
O=C(c1ccco1)N1CCOCC2(C1)CN(c1ccoc1)C(=O)CO2 (configuration not stated)	100.8
CC(NC(=O)NCc1cccs1)c1ccc2c(c1)CCC(=O)N2 (configuration not stated)	122.7
O=C(Nc1ccc(CC(=O)N2CCSCC2)cc1)NC1CCCC1	-7.412
COc1cccc(CNCC2CN(C)CCO2)c1 (configuration not stated)	98.93
CS(=O)(=O)c1cccc(C(=O)NCC2(c3ccccc3)CC2)c1	-5.384
Cc1nc(C)c(CN2CCC(N(C)Cc3noc(C4CC4)n3)C2)s1 (configuration not stated)	84.99
COc1cc(CNCc2ccnc(N3CCOCC3)c2)cc(Cl)c1OC	-1.055
CSc1ncc(C(=O)N2C[C@@H](NC(C)=O)[C@H](c3ccc(C)cc3)C2)cn1	-0.9583
Cc1cccc(CC(=O)N2CCN(c3nccn3C)CC2)c1.Cl	119.3
CC(C)=CCCC(C)CN1CCC(n2cc(C(C)(C)O)nn2)CC1 (configuration not stated)	-10.5
Cc1ccc(N2CC[C@H]3CN(C(=O)c4ccn(C)n4)C[C@H]3C2)nn1.O=C(O)C(F)(F)F	-19.75
Cn1cc(-c2ncc3c(c2C(=O)O)CCN(Cc2ccco2)C3)cn1.O=C(O)C(F)(F)F	100.1
Cc1ccsc1C(=O)N1CCN(Cc2cscn2)CC1	118.4
Cc1cnn(C2CN(Cc3noc(C)n3)C2)c1	14.64
O=C(Cn1nc(C(F)(F)F)c(Br)c1C1CC1)N1CCOCC1	103.1
COc1ccc(N(c2ccc(C)cc2)c2ccc(C(=O)O)s2)cc1	128.9
CC(C)CN1CCC(c2nc3c([nH]2)CC(C)(C)CNC3=O)C1 (configuration not stated)	-15.84
CCCOc1ccc(CN)c(OC(F)F)c1	2.024
CCc1nccn1-c1cncc(C2CCCN2Cc2ccccc2)n1 (configuration not stated)	119.3
O=C(c1ccn(-c2cccc(F)c2)n1)N1CCN(CCO)CC1	-27.1
CC(C)N(CC(=O)Nc1cccc(C(=O)N(C)C)c1)C1CC1	5.845

Structure (SMILES)	Percent Effect [%]
COC(=O)CCCn1ccnc1-c1ccc(OC)c(F)c1F	-8.612
CC(C)N(C)CCCNC(=O)c1cnc(-c2ccccc2)nc1	-3.501
NC(=O)c1cccc(NC(=O)CSc2ccc3c(c2)CCC3)c1	10.83
COc1nc2ccccc2cc1C1CC(=O)Nc2n[nH]c(C3CCC3)c21 (configuration not stated)	94.97
CN(C)C(=O)[C@@H]1C[C@@H]2CCN(Cc3ccc4c(c3)OCO4)C[C@@H]2O1.O=C(O)C(F)(F)F	-14.9
CCN(Cc1ccc2c(c1)OCO2)C(=O)c1ccc(=O)n(C)c1	-0.5548
CC(Nc1ncnc2c1CCNC2)c1ccc2c(c1)CCCC2 (configuration not stated)	-81.25
COc1ccc2c(c1)OCC(Cc1ccc(C)nc1N)C2 (configuration not stated)	95.38
O=C(C1CC(=O)N(C2CCCC2)C1)N1CCN(CCn2cccc2)CC1 (configuration not stated)	-10.58
O=C(c1n[nH]cc1Cl)N1CCCC(n2nnc3cc(F)ccc32)C1 (configuration not stated)	121.3
COc1cccc(CN2CCCCCC2c2cccs2)c1OC (configuration not stated)	128.6
O=C(NCc1ccccc1CN1CCC(O)CC1)Nc1ccccc1	6.714
O=C(CCC(F)(F)F)NCC1CCCS1 (configuration not stated)	-25.1
Cc1nn(C)c(N(C)C)c1CNC1CCOc2c(F)cccc21 (configuration not stated)	-12.9
Cc1nc(C2(NCc3c(C)nn(C)c3N3CCOCC3)CCC2)no1	-14.17
CN(c1cccnc1N1CCCC1)S(=O)(=O)c1cccnc1	-4.578
CC1(C)OCC2(CO1)CN(S(=O)(=O)c1ccc(Cl)s1)C2	-3.142
COCCN1CCC2(CCN(c3ncccn3)CC2)C1=O.O=C(O)C(F)(F)F	97.58
COc1ncccc1NC(=O)N1CCC(C(=O)NC(C)C)CC1	0.676
CCCNC(=O)c1cc2c(s1)CCN2c1ncccn1	122.6
CNC(=O)CCNC(=O)c1ccccc1N1CCOCC1	-6.711
